Screening data as filed in PubChem.
697 NFkB inh: lowers PMA/ionomycin-induced NF-kB signal in 697 B cells; 697 B-cell NF-kB luciferase reporter, 16 h; inhibition, % at 4 µM; 330,000 tested, 0.33% active; AID 435022; in the data active means inhibition above about 35%
KLF5 inh: suppresses KLF5 promoter-driven expression; DLD-1 KLF5 promoter-luciferase reporter, luminescence; inhibition, % at 5 µM; 290,000 tested, 0.23% active; AID 1700;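 active means inhibition above a per-plate limit of that plate's mean compound inhibition plus 3 SD, cut at about 60% in these data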;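 further: 0% = DMSO wells and 100% = LY294002 at 200 µM; higher means less KLF5 promoter-driven luciferase light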
aSyn UTR inh: MLPCN primary screen, SNCA 5' untranslated region; alpha-synuclein 5'UTR reporter, inhibitor activity; inhibition, % (tested at 7.5 µM); 300,000 tested, 0.82% active; AID 1813; in the data active means inhibition above about 60%; inconclusive means no clear call, values can overlap the other calls;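 further: H4 neuroglioblastoma cells stably carrying SNCA 5'UTR luciferase fusion; 0% = DMSO wells and 100% = positive control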
Mdm2 MdmX PPI: disrupts the human Mdm2-MdmX interaction; O15151+Q00987; SaOS-2 split-luciferase Mdm2/MdmX complementation, luminescence; inhibition, % at 8 µM; 330,000 tested, 3% active;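 active means inhibition of at least 50% at 8 µM in the primary screen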
Target sequence (O15151 whole entry, looked up): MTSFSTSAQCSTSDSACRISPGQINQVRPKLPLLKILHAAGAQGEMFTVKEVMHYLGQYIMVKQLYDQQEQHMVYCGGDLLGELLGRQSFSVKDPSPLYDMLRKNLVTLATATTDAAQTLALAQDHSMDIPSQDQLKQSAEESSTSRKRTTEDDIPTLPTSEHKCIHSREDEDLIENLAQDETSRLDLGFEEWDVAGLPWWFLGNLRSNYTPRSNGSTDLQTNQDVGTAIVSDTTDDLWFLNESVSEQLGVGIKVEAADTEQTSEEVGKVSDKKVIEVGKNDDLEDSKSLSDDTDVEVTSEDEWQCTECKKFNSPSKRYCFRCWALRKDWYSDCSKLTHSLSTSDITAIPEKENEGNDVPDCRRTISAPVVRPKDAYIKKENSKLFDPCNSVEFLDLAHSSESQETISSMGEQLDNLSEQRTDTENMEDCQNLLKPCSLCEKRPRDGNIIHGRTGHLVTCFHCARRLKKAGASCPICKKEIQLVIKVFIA
Target sequence (Q00987 whole entry, looked up): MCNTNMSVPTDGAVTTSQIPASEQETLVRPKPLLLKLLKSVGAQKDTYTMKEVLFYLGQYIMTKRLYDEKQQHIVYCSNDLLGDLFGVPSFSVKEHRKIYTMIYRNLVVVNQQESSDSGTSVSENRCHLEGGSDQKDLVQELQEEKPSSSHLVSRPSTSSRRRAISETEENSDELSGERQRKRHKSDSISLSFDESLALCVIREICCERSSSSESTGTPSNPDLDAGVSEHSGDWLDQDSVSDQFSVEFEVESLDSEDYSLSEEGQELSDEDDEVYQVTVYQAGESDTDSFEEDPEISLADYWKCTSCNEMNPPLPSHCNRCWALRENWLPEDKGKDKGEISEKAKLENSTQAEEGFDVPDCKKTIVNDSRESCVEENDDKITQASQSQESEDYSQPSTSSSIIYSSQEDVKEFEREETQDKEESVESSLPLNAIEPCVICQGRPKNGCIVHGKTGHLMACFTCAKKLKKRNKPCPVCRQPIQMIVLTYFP
Gli-Sufu antag: Gli-Sufu pathway antagonism; inhibition, % at 5 µM; 340,000 tested, 0.74% active; AID 588413; Sufu-KO-LIGHT fibroblasts, Gli luciferase reporter luminescence;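 active means inhibition above about 55%, limit read from the data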;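 further: 0% = DMSO-treated cells and 100% = wells with medium but no cells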
Jurkat NFkB inh: inhibitors of the PMA/ionomycin-induced NF-kB reporter in Jurkat cells. inhibition, % at 4 µM. PMA/ionomycin-induced NF-kB luciferase reporter, luminescence. 330,000 tested, 0.53% active; in the data active means inhibition above about 50%
Mdm2-MdmX conf: confirmation of human Mdm2/MdmX interaction inhibitors; shares compounds with Mdm2 MdmX PPI; Mdm2-MdmX binding, luminescent assay; inhibition, % at 8 µM; 10,000 tested, 55% active; in the data active means inhibition above about 40%
Full FLuc ctr: full-length luciferase inhibition in Mdm2/MdmX counter-screen. shares compounds with Mdm2 MdmX PPI. SaOS-2 full-length luciferase counterscreen, luminescence. inhibition, % at 8 µM. 6,200 tested, 77% active. AID 504607;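 active means mean inhibition at 8 µM reaching about 37%, which flags the compound as non-specific, limit read from the data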;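 further: p53-null SaOS-2 cells with luciferase driven by a doxycycline-inducible promoter; compound on cells about two nights before reading with doxycycline added after day one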
* hit, by the source's call; ? = inconclusive; . = no result shown. Rows were chosen to be rich in hits. Some 4.1% of all compounds tested hit in one or more screens of this group.

SMILES | 697 NFkB inh | KLF5 inh | aSyn UTR inh | Mdm2 MdmX PPI | Gli-Sufu antag | Jurkat NFkB inh | Mdm2-MdmX conf | Full FLuc ctr
CCOC(=O)c1[nH]c2ccc(OC)cc2c1NC(=S)N1CCN(c2ccccc2OC)CC1 | 5 | 1 | 10 | 52* | 2 | 24 | 46* | 69*
CCN1C(=O)C(O)(C2COC(C)(C)CC2=O)c2cc(Br)ccc21 (stereo not given) | -7 | -5 | 6 | 55* | . | -5 | 52* | 68*
COc1ccc(C)cc1S(=O)(=O)N1CCCC(C(=O)N2CCN(c3ccccc3F)CC2)C1 (stereo not given) | -14 | -21 | -4 | -1 | 10 | -7 | . | .
CC1CCC(NC(=O)C2CCC(CNS(=O)(=O)c3cccc4nsnc34)CC2)CC1 (stereo not given) | 9 | -13 | 17 | 56* | 16 | 18 | -5 | .
CCOC(=O)c1cccc(OS(=O)(=O)Cc2ccccc2)c1 | -56 | . | -63 | -16 | -5 | -40 | . | .
COCc1cc(C)nc(OCC(=O)N/N=C/c2ccc(-c3cc([N+](=O)[O-])ccc3Cl)o2)c1C#N | 14 | -9 | 10 | 69* | -8 | 5 | -4 | .
Cc1nn(-c2ccccc2)c(Cl)c1CN(C(=O)CCl)c1cccc2ccccc12 | -6 | 8 | -7 | 99* | 11 | 0 | 99* | 53*
Cc1nc2sc3c(NCc4ccco4)ncnc3c2c2c1COC(C)(C)C2 | 7 | -14 | 41 | 63* | -3 | 24 | 46* | 37*
CCCCNC(=O)c1ccc(Cn2c(=S)[nH]c3c([nH]c4ccc(OC)cc43)c2=O)cc1 | -7 | -15 | 105* | 89* | -5 | -19 | 16 | .
COc1ccccc1/C=C/C(=O)OCC(=O)NCc1ccco1 | -7 | -10 | -22 | -33 | 5 | 0 | . | .
CCOC(=O)c1sc(NC(=O)CSc2nnnn2-c2ccc(C)cc2)c(C(=O)OCC)c1C | 9 | 5 | 20 | 10 | 1 | -10 | . | .
CCCN(CCC)c1nc(-c2ccccn2)nc2ccccc12 | -16 | 34 | -45 | 83* | 46 | 10 | 85* | 25
COC(=O)c1ccccc1NC(=O)CN1CCC(C(=O)c2ccc3c(c2)OCCO3)CC1 | -9 | -14 | 17 | 62* | 2 | 5 | 60* | 99*
Cc1cccc(C(=O)O/N=C(\N)c2ccccn2)c1 | -106 | -15 | 70* | 65* | -6 | -32 | 63* | 100*
O=C(NCc1ccccc1Cl)c1ccc(S(=O)(=O)Nc2cccc(C(F)(F)F)c2)cc1 | 2 | 2 | 16 | 11 | -11 | -3 | . | .
COc1ccc(-n2nc3c(N4CCC(C(=O)NCC(C)c5ccccc5)CC4)nnc(C)c3c2C)cc1 (stereo not given) | 18 | -14 | 3 | 70* | 28 | 23 | 7 | .
COc1ccc2sc(N(CCCN(C)C)C(=O)c3ccc(S(=O)(=O)N4CCCC4)cc3)nc2c1 | -7 | . | -23 | 9 | 19 | -34 | . | .
O=C(NCCCN1CCCC1=O)c1ccc(Cl)c(Cl)c1 | 10 | -2 | -18 | -26 | -8 | -7 | . | .
Cc1c(C#N)c(O)n(CCO)c(=O)c1N=Nc1ccc2c(c1)COC2=O | 11 | -41 | -4 | 91* | 1 | 3 | 19 | .
CCN(CC)S(=O)(=O)c1ccc(C(=O)Nc2cccc(C)c2)cc1 | -16 | -43 | -25 | 12 | -22 | -18 | . | .
O=C(N/N=C/c1ccc(N2CCCC2)c([N+](=O)[O-])c1)c1cccnc1 | 22 | -14 | -8 | 12 | -11 | 10 | . | .
CCc1ccc(C(=O)C(C)OC(=O)c2nc3nc(C)cc(C)n3n2)cc1 (stereo not given) | -11 | . | -11 | 0 | -6 | 8 | . | .
COc1cc(/C=C/c2ccc3cccc(O)c3n2)ccc1O | -132 | -175 | -67 | 100* | 3 | -55 | -41 | .
COc1cccc(C2N=C(c3ccccc3C)NO2)c1OC (stereo not given) | -46 | -8 | -80 | -48 | -35 | -37 | . | .
CC(C)=CCC/C(C)=C/CNC(=O)C[C@H]1C[C@H](C(=O)N(C(C)C)C(C)C)[C@@]2(C)c3[nH]c4ccc(Cl)cc4c3CCN2C1=O | 4 | . | . | 51* | 0 | . | 1 | .
SMILES | 697 NFkB inh | KLF5 inh | aSyn UTR inh | Mdm2 MdmX PPI | Gli-Sufu antag | Jurkat NFkB inh | Mdm2-MdmX conf | Full FLuc ctr
C=C(C)c1cccc(C(C)(C)NC(=O)N2CCN(c3ccc(OC)cc3)CC2)c1 | 9 | -8 | 14 | 8 | 5 | 3 | . | .
O=C(/C=C/c1ccco1)Nc1nc(-c2ccccc2)cs1 | -75 | -93 | -250 | -40 | -19 | -52 | . | .
CN(C)S(=O)(=O)c1ccc(N2C(=O)CC2(/C=C/c2ccccc2)C(=O)NC2CCCC2)cc1 (stereo not given) | -9 | -11 | ? | 15 | 10 | 6 | . | .
Cc1ccc(C(=O)N[C@@H](C)CN2C3=NC[C@H](C(C)C)N3C[C@H]2Cc2ccc(O)cc2)cc1Br | 16 | -9 | -22 | 7 | 16 | 4 | . | .
O=C(CSc1nc2ccccc2s1)N/N=C/c1ccccc1C(=O)O | -85 | -49 | -90 | 66* | -4 | -72 | 82* | 119*
CC(=O)Nc1cccc(NC(=O)c2ccc(C(=O)Nc3cccc(NC(C)=O)c3)nc2)c1 | -37 | -1 | -18 | -13 | 11 | -29 | . | .
CC1CC(C)CN(CC(O)COCc2ccccc2F)C1 (stereo not given) | 13 | 9 | -13 | 22 | 10 | 15 | . | .
CCn1cc(C(=O)NCCCN2CCCC(C)C2)c(=O)c2cc(S(=O)(=O)N3CCc4ccccc4C3)ccc21 (stereo not given) | 6 | 4 | -21 | 83* | 34 | 16 | 33 | .
C/C(=N/NC(=O)CN1CCN(Cc2ccccc2Cl)CC1)c1ccncc1 | 9 | 6 | 25 | -3 | 9 | 2 | . | .
O=C(O)CNS(=O)(=O)c1ccc(C2CCCCC2)cc1 | 9 | -19 | 19 | -15 | 7 | 8 | . | .
O=C(NC(NC(=S)Nc1ccccc1)C(Cl)(Cl)Cl)c1cccc(Cl)c1 (stereo not given) | 3 | -18 | -5 | 93* | 4 | 17 | 46* | 66*
CC(=O)c1ccc(N2CCN(S(=O)(=O)c3cc(-c4cc(C)no4)ccc3C(C)C)CC2)cc1 | -83 | -15 | 18 | 13 | 15 | 9 | . | .
CC(=O)c1c(C)[nH]c(C(=O)OCC(=O)NNC(=O)c2ccc([N+](=O)[O-])cc2)c1C | 1 | . | . | 13 | 3 | 14 | . | .
COc1ccc(Cl)cc1NC(=O)CCN1CCN(c2ccccc2C)CC1 | 1 | -21 | -1 | 7 | 6 | 25 | . | .
CCc1ccc2nc(N=C(N)N)nc(C)c2c1 | 14 | 22 | 48 | 59* | -16 | 11 | 42* | 82*
CCOC(=O)c1[nH]c2ccc(Cl)cc2c1NC(=O)/C=C/c1ccc2c(c1)OCO2 | -12 | -13 | 17 | 56* | 29 | 15 | 45* | 94*
CCc1c(C(=O)c2ccc(Cl)cc2)oc2c(C)c3oc(=O)cc(C)c3cc12 | -16 | -26 | 4 | 59* | 14 | 16 | 15 | .
